Reference: PubChem BioAssay AID1159580 (chemical genetic matrix, 2015)
Among all 5,500 compounds or so, about 2,000 (36%) were called active. Another 18% or so got no clear call; they are omitted. Cut-off read from the data, not from the text of the source: active = normalized growth mostly below about 0.91 (no sharp cut-off); inconclusive = no clear call, values can overlap the other calls; inactive = mostly above about 0.92. This is one part of the list.

Assay: chemical genetic growth profiling, strain panel (AID 1159580);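 note: tested at 20 µM; growth read once vehicle control cultures reached saturation at 30 °C; 1 = growth at the plate median or of vehicle wells; lower values mean less growth of the strain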
Settings: S. cerevisiae deletion strains, growth OD

Measured: normalized growth

Clc1ccc(N/N=C\c2sccc2Oc2ccccc2)cc1
inactive: locus YAR019C, strain CDC15, active compounds read low 0.971 | locus YBL105C, strain PKC1, active compounds read low 0.979 | locus YBR135W, strain CKS1, active compounds read low 0.966 | locus YBR136W, strain MEC1, active compounds read low 0.963 | locus YBR160W, strain CDC28, active compounds read low 0.965 | locus YDL017W, strain CDC7, active compounds read low 0.974 | locus YDL028C, strain MPS1, active compounds read low 0.968 | locus YDL101C, strain DUN1, active compounds read low 0.951 | locus YDL108W, strain KIN28, active compounds read low 0.969 | locus YDL132W, strain cdc53, active compounds read low 0.964 | locus YDR052C, strain DBF4, active compounds read low 0.95 | locus YDR054C, strain cdc34, active compounds read low 0.963 | locus YDR226W, strain ADK1, active compounds read low 0.96 | locus YFL009W, strain cdc4, active compounds read low 0.968 | locus YFL029C, strain CAK1, active compounds read low 0.959 | locus YFR003C, strain YPI1, active compounds read low 0.975 | locus YFR028C, strain CDC14, active compounds read low 0.965 | locus YIL147C, strain SLN1, active compounds read low 0.969 | locus YJL128C, strain PBS2, active compounds read low 0.864 | locus YJR016C, strain ILV3, active compounds read low 0.947 | locus YKL193C, strain SDS22, active compounds read low 0.968 | locus YMR001C, strain CDC5, active compounds read low 0.972 | locus YMR277W, strain FCP1, active compounds read low 0.977 | locus YNL006W, strain LST8, active compounds read low 0.968 | locus YNL161W, strain CBK1, active compounds read low 0.974 | locus YNL207W, strain RIO2, active compounds read low 0.969 | locus YNL222W, strain SSU72, active compounds read low 0.966 | locus YOL078W, strain AVO1, active compounds read low 0.97 | locus YOR329C, strain SCD5, active compounds read low 0.978 | locus YPL209C, strain IPL1, active compounds read low 0.977 | locus YPR025C, strain CCL1, active compounds read low 0.963 | locus YPR106W, strain ISR1, active compounds read low 0.967 | locus YPR111W, strain DBF20, active compounds read low 0.963 | strain NNK1, active compounds read low 0.979 | strain TSCII, active compounds read low 0.966
active: locus YDL214C, strain PRR2, active compounds read low 0.335 | locus YDR477W, strain SNF1, active compounds read low 0.275 | locus YER123W, strain YCK3, active compounds read low 0.184 | locus YER133W, strain GLC7, active compounds read low 0.345 | locus YFR019W, strain FAB1, active compounds read low 0.313 | locus YGR040W, strain KSS1, active compounds read low 0.268 | locus YGR052W, strain FMP48, active compounds read low 0.21 | locus YGR092W, strain DBF2, active compounds read low 0.115 | locus YHR030C, strain SLT2, active compounds read low 0.125 | locus YHR079C, strain IRE1, active compounds read low 0.474 | locus YHR082C, strain KSP1, active compounds read low 0.361 | locus YHR205W, strain SCH9, active compounds read low 0.43 | locus YJL095W, strain BCK1, active compounds read low 0.125 | locus YJL157C, strain FAR1, active compounds read low 0.316 | locus YJR066W, strain TOR1 (second series), active compounds read low 0.423 | locus YJR066W, strain TOR1, active compounds read low 0.241 | locus YKL048C, strain ELM1, active compounds read low 0.468 | locus YKL067W, strain YNK1, active compounds read low 0.303 | locus YKL101W, strain HSL1, active compounds read low 0.353 | locus YKL203C, strain TOR2, active compounds read low 0.34 | locus YLR113W, strain HOG1, active compounds read low 0.275 | locus YLR133W, strain CKI1, active compounds read low 0.28 | locus YLR403W, strain SFP1, active compounds read low 0.242 | locus YML070W, strain DAK1, active compounds read low 0.293 | locus YMR205C, strain PFK2 (second series), active compounds read low 0.47 | locus YNL020C, strain ARK1, active compounds read low 0.382 | locus YNL183C, strain NPR1, active compounds read low 0.393 | locus YNL307C, strain MCK1 (second series), active compounds read low 0.147 | locus YOL136C, strain PFK27, active compounds read low 0.312 | locus YOR061W, strain CKA2, active compounds read low 0.19 | locus YOR119C, strain RIO1, active compounds read low 0.299 | locus YOR231W, strain MKK1, active compounds read low 0.477 | locus YPL031C, strain PHO85, active compounds read low 0.295 | locus YPL153C, strain RAD53, active compounds read low 0.279 | locus YPL204W, strain HRR25, active compounds read low 0.338 | locus YPL256C, strain CLN2, active compounds read low 0.275
